Common to all, as to set-up: scale not given: direction of the effect not stated beside the values
The target in experiment [1] is Protein translocase subunit SecA (Escherichia coli (strain K12)) (UniProt P10408). The experiment in a line: Assay to Identify E. coli SecA ATPase Inhibitors. In kind it is functional. The conditions noted are these: 30 µM.
In experiment [2] the target is T1, Ubiquitin-activating enzyme e1, putative (Leishmania donovani (strain BPK282A1)) (UniProt E9BSI1).
T1 sequence (whole entry): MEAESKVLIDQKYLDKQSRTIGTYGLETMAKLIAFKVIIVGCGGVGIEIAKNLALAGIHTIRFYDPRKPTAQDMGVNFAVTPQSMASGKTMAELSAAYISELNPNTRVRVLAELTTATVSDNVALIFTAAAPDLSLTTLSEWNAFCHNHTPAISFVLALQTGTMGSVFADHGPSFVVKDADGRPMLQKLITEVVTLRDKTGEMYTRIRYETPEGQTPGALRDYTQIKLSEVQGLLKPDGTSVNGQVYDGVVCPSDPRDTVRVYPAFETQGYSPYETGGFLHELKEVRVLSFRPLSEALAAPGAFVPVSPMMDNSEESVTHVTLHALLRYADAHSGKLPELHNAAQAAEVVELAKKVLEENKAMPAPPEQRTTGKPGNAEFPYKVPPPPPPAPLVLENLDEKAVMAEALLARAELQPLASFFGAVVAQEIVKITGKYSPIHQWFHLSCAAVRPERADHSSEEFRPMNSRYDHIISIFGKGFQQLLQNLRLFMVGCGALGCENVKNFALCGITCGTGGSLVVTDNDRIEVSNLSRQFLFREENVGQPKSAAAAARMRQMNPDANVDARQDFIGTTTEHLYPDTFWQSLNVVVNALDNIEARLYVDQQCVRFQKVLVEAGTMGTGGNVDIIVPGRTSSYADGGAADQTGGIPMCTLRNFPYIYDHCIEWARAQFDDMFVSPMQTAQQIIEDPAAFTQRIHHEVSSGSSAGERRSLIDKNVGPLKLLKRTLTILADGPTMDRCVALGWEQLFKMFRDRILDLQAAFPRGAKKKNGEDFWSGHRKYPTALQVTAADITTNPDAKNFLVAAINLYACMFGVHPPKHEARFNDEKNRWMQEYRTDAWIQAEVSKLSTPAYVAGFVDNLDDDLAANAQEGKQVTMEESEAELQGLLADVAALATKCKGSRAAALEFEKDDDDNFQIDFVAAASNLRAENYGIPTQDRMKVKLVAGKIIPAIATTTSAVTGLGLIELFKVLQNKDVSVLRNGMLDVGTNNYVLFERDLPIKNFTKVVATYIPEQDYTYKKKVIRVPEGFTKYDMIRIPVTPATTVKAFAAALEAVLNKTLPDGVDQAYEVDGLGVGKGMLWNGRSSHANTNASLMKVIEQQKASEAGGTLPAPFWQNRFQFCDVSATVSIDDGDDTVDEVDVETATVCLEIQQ
The experiment in a line: Leishmania donovani Ubiquitin Activating Enzyme (LdE1). The note with it: 30 µM. Type of experiment: functional.

The target in experiment [3] is AMP-activated protein kinase, AMPK (Homo sapiens) (UniProt P54646+O43741+P54619+Q9UGJ0+Q9Y478+Q13131+Q9UGI9). The experiment in a line: AMP-dependent Kinase enzyme assay. An in vitro enzyme assay that detects ADP turnover that is directly proportional to AMPK activity. This uses naive AMPK that is activated during the assay with MK-8722. In kind it is functional. The note with it: 30 µM.

In experiment [4] the target is Sialic acid-binding Ig-like lectin 9 (Homo sapiens) (UniProt Q9Y336). The experiment in a line: Hs-Siglec9 ALPHAscreen SOP 20170721. The note with it: 10 µM. In general terms: Alpha assays give light when donor and acceptor beads are brought close together.
Sialic acid-binding Ig-like lectin 9 (Homo sapiens), sequence (Q9Y336 whole entry): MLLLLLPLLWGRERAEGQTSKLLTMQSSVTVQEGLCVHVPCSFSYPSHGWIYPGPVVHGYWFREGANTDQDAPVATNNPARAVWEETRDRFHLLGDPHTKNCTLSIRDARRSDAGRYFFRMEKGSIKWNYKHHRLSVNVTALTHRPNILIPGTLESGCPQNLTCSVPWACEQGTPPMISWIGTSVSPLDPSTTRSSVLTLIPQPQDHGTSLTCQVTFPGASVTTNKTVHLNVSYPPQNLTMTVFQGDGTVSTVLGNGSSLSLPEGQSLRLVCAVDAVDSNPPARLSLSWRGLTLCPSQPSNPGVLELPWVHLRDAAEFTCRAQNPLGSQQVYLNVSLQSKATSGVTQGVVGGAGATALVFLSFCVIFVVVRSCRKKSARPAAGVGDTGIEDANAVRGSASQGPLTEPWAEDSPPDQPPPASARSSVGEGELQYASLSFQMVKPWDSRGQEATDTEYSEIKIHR
The test system of experiment [5] is Trypanosoma cruzi. The experiment in a line: Trypanosoma cruzi phosphomannomutase and mannose-1-phosphate guanylyltransferase assay. Type of experiment: functional. The conditions noted are these: 10 µM.
Experiment [6] deals with T2, Arginase-2, mitochondrial (Homo sapiens) (UniProt P78540).
T2 sequence (whole entry): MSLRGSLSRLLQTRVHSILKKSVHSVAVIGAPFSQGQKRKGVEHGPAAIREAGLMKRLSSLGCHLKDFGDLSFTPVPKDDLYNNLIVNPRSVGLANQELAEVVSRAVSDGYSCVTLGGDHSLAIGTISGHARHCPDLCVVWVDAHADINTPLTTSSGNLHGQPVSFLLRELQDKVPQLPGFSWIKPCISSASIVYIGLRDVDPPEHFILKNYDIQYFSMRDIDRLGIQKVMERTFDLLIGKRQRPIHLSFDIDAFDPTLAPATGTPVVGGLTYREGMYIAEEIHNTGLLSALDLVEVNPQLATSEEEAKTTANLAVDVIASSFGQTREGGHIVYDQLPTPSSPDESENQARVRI
The experiment in a line: in vitro enzyme assay to detect the production of urea directly proportional to the activity of Arginase II. Further: in the data most compounds retested in dose-response had high values. Type of experiment: functional. The conditions noted are these: 33.3 µM.

Experiment [7] has as its target T3, Proteasome subunit beta (Trypanosoma cruzi) (UniProt O96673).
T3 sequence (whole entry): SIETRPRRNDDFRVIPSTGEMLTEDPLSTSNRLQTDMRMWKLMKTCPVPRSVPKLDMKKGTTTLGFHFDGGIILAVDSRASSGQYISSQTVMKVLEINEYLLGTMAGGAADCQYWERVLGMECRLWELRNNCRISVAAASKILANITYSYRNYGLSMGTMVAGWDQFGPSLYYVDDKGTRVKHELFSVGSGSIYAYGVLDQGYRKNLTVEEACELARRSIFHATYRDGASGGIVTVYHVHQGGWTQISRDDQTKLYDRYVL
The experiment in a line: Trypanosoma cruzi proteasome chymotrypsin-like activity (TcProtChymo) assay. Further: in the data most compounds retested in dose-response had high values. In kind it is functional. The note with it: 9.37 µM.

Experiment [8] is filed under the species Homo sapiens. The experiment in a line: To identify inhibition of the IFN signalling (Jak-Stat) pathway via expression of an eGFP reporter gene under the control of an IFN-stimulated response element (ISRE) containing MxA promoter. Type of experiment: functional. The note with it: 30 µM. For orientation: A reporter such as luciferase makes a cellular process visible.

For experiment [9], the target named is T4, Tyrosyl-tRNA synthetase, putative (Trypanosoma cruzi (strain CL Brener)) (UniProt Q4DSP6).
T4 sequence (whole entry): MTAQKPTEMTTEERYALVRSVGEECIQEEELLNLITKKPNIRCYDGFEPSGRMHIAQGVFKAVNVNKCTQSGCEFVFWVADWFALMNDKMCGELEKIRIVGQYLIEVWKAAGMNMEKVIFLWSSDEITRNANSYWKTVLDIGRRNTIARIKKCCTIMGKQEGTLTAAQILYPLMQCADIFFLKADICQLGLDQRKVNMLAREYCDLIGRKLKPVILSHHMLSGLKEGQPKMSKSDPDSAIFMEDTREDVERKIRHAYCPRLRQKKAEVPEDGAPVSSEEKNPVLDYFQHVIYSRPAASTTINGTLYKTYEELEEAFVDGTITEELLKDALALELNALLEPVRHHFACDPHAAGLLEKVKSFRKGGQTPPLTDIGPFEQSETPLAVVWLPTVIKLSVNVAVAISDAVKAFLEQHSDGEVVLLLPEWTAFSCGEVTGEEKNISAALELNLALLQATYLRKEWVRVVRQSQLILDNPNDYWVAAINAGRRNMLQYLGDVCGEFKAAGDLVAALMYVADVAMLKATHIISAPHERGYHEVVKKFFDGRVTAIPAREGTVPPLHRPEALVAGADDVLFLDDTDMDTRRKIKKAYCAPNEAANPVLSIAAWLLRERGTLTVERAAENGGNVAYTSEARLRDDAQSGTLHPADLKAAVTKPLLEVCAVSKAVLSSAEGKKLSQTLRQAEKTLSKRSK
The experiment in a line: Trypanosoma cruzi tyrosyl tRNA synthetase (TcYRS) _High Tyrosine SOP. Further: in the data most compounds retested in dose-response had high values. Type of experiment: functional. The note with it: 30 µM.

The target in experiment [10] is T4, Tyrosyl-tRNA synthetase, putative (Trypanosoma cruzi (strain CL Brener)). The experiment in a line: Trypanosoma cruzi tyrosyl tRNA synthetase (TcYRS) SOP. Type of experiment: functional. The conditions noted are these: 30 µM.
Experiment [11] deals with Chromo domain-containing protein 1 (Saccharomyces cerevisiae (strain ATCC 204508 / S288c) (Baker's yeast)) (UniProt P32657). The experiment in a line: ScCHD-1 Enzyme Inhibition Assay. Further: in the data most compounds retested in dose-response had high values. Type of experiment: functional. The note with it: 30 µM.
Chromo domain-containing protein 1 (Saccharomyces cerevisiae (strain ATCC 204508 / S288c) (Baker's yeast)), sequence (P32657 whole entry, the tested form may be a part): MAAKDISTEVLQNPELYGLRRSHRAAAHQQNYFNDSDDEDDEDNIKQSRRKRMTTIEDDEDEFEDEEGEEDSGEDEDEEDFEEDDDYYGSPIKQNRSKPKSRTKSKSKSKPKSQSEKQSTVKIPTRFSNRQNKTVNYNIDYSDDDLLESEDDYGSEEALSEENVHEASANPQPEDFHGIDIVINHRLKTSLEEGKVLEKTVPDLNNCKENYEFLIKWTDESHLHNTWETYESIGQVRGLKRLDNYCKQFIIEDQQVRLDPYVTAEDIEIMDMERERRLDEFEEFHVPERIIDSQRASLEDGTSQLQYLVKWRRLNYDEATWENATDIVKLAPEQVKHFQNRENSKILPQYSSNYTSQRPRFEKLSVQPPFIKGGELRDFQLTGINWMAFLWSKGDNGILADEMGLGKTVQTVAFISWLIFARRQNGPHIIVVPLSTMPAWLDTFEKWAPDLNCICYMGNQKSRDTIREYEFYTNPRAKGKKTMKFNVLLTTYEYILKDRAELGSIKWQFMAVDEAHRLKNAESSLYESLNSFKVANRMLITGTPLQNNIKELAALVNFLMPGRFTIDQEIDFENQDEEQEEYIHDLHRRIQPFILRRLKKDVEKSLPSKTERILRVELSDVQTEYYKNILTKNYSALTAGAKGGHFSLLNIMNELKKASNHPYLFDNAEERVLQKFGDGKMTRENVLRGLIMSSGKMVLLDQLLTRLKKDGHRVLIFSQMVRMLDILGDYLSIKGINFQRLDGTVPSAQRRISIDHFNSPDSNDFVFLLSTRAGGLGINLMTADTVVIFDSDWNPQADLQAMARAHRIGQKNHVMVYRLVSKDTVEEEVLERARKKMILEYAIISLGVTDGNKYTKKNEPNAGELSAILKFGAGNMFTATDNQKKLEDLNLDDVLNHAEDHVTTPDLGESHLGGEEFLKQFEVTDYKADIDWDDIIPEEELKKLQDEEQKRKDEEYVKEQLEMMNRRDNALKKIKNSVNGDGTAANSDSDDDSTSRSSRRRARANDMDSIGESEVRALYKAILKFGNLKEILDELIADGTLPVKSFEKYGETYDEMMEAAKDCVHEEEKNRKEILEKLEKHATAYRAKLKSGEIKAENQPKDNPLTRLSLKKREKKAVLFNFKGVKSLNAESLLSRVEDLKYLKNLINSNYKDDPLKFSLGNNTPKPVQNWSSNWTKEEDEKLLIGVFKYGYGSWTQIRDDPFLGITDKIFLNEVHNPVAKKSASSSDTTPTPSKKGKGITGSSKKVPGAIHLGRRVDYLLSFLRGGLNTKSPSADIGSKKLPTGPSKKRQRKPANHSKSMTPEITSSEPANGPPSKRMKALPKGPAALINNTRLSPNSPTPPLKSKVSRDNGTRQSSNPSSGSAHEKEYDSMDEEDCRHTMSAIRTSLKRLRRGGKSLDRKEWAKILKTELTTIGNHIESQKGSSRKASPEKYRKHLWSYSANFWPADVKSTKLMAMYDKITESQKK

Structures are written as SMILES. For some of these results: Results with a measured potency or affinity are listed apart.

Protein translocase subunit SecA (Escherichia coli (strain K12)), sequence (P10408 whole entry): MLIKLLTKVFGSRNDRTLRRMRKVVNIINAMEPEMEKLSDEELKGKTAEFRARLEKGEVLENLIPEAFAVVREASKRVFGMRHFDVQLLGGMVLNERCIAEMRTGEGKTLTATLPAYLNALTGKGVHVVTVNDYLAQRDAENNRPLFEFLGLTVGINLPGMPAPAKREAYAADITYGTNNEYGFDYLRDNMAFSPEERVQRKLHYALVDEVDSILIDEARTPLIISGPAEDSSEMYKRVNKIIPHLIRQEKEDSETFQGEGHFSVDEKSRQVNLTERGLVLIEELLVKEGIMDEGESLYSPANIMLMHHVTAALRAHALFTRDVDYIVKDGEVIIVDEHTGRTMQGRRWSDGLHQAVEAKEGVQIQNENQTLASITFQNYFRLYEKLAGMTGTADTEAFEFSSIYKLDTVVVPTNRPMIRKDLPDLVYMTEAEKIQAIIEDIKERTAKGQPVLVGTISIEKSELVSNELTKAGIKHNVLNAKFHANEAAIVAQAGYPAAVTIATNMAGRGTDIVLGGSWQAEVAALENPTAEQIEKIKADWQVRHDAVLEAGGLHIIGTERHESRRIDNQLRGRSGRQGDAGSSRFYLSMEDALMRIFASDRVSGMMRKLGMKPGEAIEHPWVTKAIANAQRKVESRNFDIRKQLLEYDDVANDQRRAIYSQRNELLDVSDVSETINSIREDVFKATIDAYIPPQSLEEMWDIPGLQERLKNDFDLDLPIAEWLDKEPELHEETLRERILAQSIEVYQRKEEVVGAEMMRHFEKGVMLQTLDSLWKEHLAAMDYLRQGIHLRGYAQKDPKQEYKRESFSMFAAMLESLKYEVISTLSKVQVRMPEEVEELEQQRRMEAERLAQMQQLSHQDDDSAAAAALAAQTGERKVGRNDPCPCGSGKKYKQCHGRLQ

With `Fc1cccc(CN2CCC(c3n[nH]c4ncccc34)CC2)c1F`, the Percent Effect is -3.7% in experiment [1]; 9.46% in [2]; 25.8% in [3]; 6.41% in experiment [4]; 7.71% in experiment [5]; -1.16% in experiment [6]. Besides, the Percent Effect was 18.2% in experiment [7]; 18.6% in experiment [8]; 3.23% in experiment [9]; 14.3% in experiment [10]; -10.6% in [11].
For the compound `C[C@H]1C[C@@H]2CCN(C(=O)c3cccn3C)C[C@H]2O1`, the Percent Effect in experiment [1] was -0.284%; in [2] it was 10.8%; in [3], 2.27%; in [4], -5.58%; in [5], -8.89%; in experiment [6], 6.69%. In addition, the Percent Effect in [7] was 17.5%; in experiment [8], 3.63%; in experiment [9], -1.08%; in [10], 5.13%; in experiment [11], -0.358%.
Turning to `Cc1cc(S(=O)(=O)N2CCCc3cc(F)cc(F)c32)sc1C(=O)O`, the Percent Effect in experiment [1] was -9.52%; in experiment [2], -2.67%; in experiment [3] it was 2.83%; in experiment [4], 0.801%; in experiment [5], -6.33%; in experiment [6], -2.6%. The Percent Effect is 9.59% in experiment [7]; 7.51% in experiment [8]; -14.8% in experiment [9]; -18.5% in [10]; -5.34% in experiment [11].
In the case of `Cc1noc([C@@]23CCO[C@@H]2CCN(C(=O)C2CCOCC2)C3)n1`, the Percent Effect in [1] was -0.432%; in experiment [2], 10.7%; in experiment [3], 2.61%; in [4] it was -3.48%; in experiment [5], -1.54%; in experiment [6], -51.8%. In addition, the Percent Effect is 13.2% in experiment [7]; -1.95% in experiment [8]; 7.29% in experiment [9]; 20% in experiment [10]; -7.84% in [11].
For the compound `CCC(C)NC(=O)NCCCn1nc2ccccn2c1=O` (stereo unspecified), the Percent Effect was -2.08% in experiment [1]; 13.5% in experiment [2]; -4.74% in [3]; -3.56% in experiment [4]; 7.08% in experiment [5]; -3.61% in experiment [6]. Besides, the Percent Effect in experiment [7] was 16.4%; in experiment [8], -114%; in experiment [9], 1.48%; in [10], 18.5%; in experiment [11], -14.5%.
Take `O[C@H]1[C@H](n2cc(-c3cccnc3)nn2)c2ccccc2C12CCNCC2`: the Percent Effect in experiment [1] is -1.28%; in experiment [2] it was 4.17%; in experiment [3], -0.513%; in experiment [4], 14.2%; in experiment [5], 2.82%; in experiment [6], 12.4%. Besides, the Percent Effect in experiment [7] was 3.86%; in experiment [8] it was -3.37%; in [9] it was 3.16%; in experiment [10] it was 10.3%; in [11], -3.88%.
Regarding `c1ccc(C[C@H]2CN(Cc3nccs3)CC[C@H]2OCC2CC2)cc1`, the Percent Effect in experiment [1] was -4.65%; in experiment [2], 2.67%; in experiment [3], 3.57%; in [4], 3.38%; in experiment [5], -0.591%; in [6], -2.56%. For the same compound, the Percent Effect is 4.32% in experiment [7]; 21.5% in experiment [8]; 3.19% in experiment [9]; 11.5% in [10]; -3.05% in experiment [11].
Take `CCN(CC1CCCO1)C(=O)Nc1ccc(F)cc1OC` (stereo unspecified): the Percent Effect in experiment [1] is -3.45%; in experiment [2], 17.7%; in experiment [3], -6.96%; in experiment [4], 10.6%; in experiment [5], 6.14%; in experiment [6], 3.8%. The Percent Effect was 4.5% in [7]; -28.1% in experiment [8]; 4.43% in experiment [9]; 16.5% in [10]; -7.51% in experiment [11].
As to `Cn1cc(NS(=O)(=O)c2ccc(OC(F)(F)F)cc2)ccc1=O`, the Percent Effect in experiment [1] is -4.62%; in [2], 7.59%; in [3], -136%; in [4], -4.96%; in experiment [5], -9.73%; in [6] it was -1.9%. Besides, the Percent Effect is 0.246% in [7]; 62.5% in experiment [8]; 0.493% in [9]; 8.86% in experiment [10]; -4.48% in [11].
Consider `CCN(c1ccc(C(=O)NCCCN2CCCC2)cc1)S(=O)(=O)CC`, for which the Percent Effect in [1] is -0.13%; in experiment [2], 5.26%; in experiment [3] it was -1.17%; in experiment [4], -1.94%; in [5] it was -9.83%; in [6] it was -7.1%. Further, the Percent Effect was 14.1% in experiment [7]; -5.53% in experiment [8]; 4.25% in [9]; 7.79% in experiment [10]; -3.78% in [11].
For `O=C1CCSCC(C(=O)N2CCCC2)N1` (stereo unspecified), the Percent Effect in experiment [1] is -1.89%; in [2], 0%; in experiment [3] it was 2.29%; in [4], -5.9%; in [5] it was -3.33%; in experiment [6], -1.36%. In addition, the Percent Effect in [7] is 3.37%; in experiment [8], -3.33%; in experiment [9] it was 1.07%; in experiment [10] it was 5%; in experiment [11], -1.55%.

The values above are taken from ChEMBL document CHEMBL3988442, “University of Dundee, Small-Polar-MMV Screening Library” (2021).
